From PubChem BioAssay
Sampled rows, rich in hits. Any-hit rate of the full collection: about 2%.
PfHsp40 rescue = restores yeast growth despite PfHsp40 toxicity; S. cerevisiae expressing PfHsp40, growth rescue, ATP luminescence; growth rescue, % at 12.5 µM; 0.68% of 340,000 active; AID 504582; in the data active means growth rescue above about 28%, passing the limit was not always enough;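 further: yeast W303a lacking pdr1 and pdr3 grown in galactose medium; growth measured after three days at 30 °C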
Yp Topo-I inh = blocks Yersinia pestis topoisomerase I activity. Y. pestis Topo-I cleavage product accumulation, plate reader. activity, % at 10 µM. 0.064% of 360,000 active. AID 504884; in the data active means activity above about 50%, passing the limit was not always enough
CCHF vOTU inh = blocks the CCHF virus ovarian tumor domain protease; CCHFV vOTU protease, Pep-AMC fluorescence; inhibition, % at 11.5 µM; 0.55% of 370,000 active; AID 651958; in the data active means inhibition above about 30%; further: 0% = vehicle wells with enzyme and 100% = no enzyme wells
BJeLR viability = BJeLR cell viability loss; 0.17% of 300,000 active; BJeLR (HRASV12) viability, CellTiter-Glo ATP luminescence, 48 h; inhibition, % (test concentration not listed); in the data active means inhibition above about 50%
PrP UTR inh = suppresses PrP 5' UTR mRNA reporter expression. AID 488862. inhibition, % (test concentration not listed). 0.35% of 340,000 active. cell-based PrP 5' UTR mRNA reporter, plate reader; in the data active means inhibition above about 52%; further: 0 = median of the neutral control wells
PrPC TRFRET = cell surface PrPC inhibition, primary TR-FRET screen; inhibition, % at 13.8 µM; 0.43% of 370,000 active; P04156; TR-FRET read-out; in the data active means inhibition above about 24%; further: 0% = median of the test wells and 100% = reference compound wells
PrP UTR cherry = prion 5' UTR mRNA inhibition, cherry-pick retest. shares compounds with PrP UTR inh. cell-based prion protein 5' UTR reporter, plate reader. inhibition, % at 2.5 µM. 48% of 1,100 active; in the data active means inhibition above about 54%
Active calls of the source: *; ? = inconclusive; nt = not tested or not shown.

SMILES	PfHsp40 rescue	Yp Topo-I inh	CCHF vOTU inh	BJeLR viability	PrP UTR inh	PrPC TRFRET	PrP UTR cherry
O=C1c2cccc3cc([N+](=O)[O-])cc(c23)C(=O)N1CCN1CCCC1	-0.1	-15.4	9.4	95.6*	90.3*	-7.7	81.7*
C[C@]12CC[C@H](O)C[C@H]1CC[C@@H]1[C@@H]2C[C@@H](O)[C@]2(C)[C@@H](C3=CC(=O)OC3)CC[C@]12O	0.5	5.0	2.5	nt	59.0*	2.0	65.7*
COc1ccc(/C=N/NC(=O)c2cc3c(OC)ccc(OC)c3[nH]2)cc1O	0.8	-32.2	10.4	35.0	60.0*	-6.0	78.2*
CC1(C)Oc2cc3oc(-c4cc(O)cc(O)c4)cc3cc2CC1O (stereo not drawn)	0.4	-14.0	-36.7	-12.9	70.7*	-9.5	?
COc1ccc(-c2ccc(=O)n(Cc3cc(=O)n4ccccc4n3)n2)cc1	-2.2	7.2	-1.5	-4.2	66.2*	-12.7	9.0
COc1ccc(C=C2C(=O)c3ccccc3C2=O)cc1O	0.1	-19.0	1.8	-6.1	-33.7	-4.5	nt
Cc1nc2c(-c3ccc(F)cc3)cnn2c(N)c1-c1ccccc1	5.2	-20.2	-3.6	1.5	68.0*	17.3	44.1
Cc1cc(Nc2ccc(Cl)c(C(F)(F)F)c2)cc(=O)n1-c1ccc(Cl)c(C(F)(F)F)c1	nt	nt	10.6	nt	nt	5.0	nt
COc1ccc(CNC(=O)N(C)C[C@@H]2OCc3ccccc3-c3c(n(C)c4ccccc34)C(=O)N([C@@H](C)CO)C[C@@H]2C)cc1	nt	nt	24.4	nt	nt	-5.8	nt
COc1ccc(OC)c(S(=O)(=O)N(CCc2ccc(OC)c(OC)c2)Cc2cccs2)c1	nt	nt	4.2	nt	nt	0.2	nt
COc1ccc2cc(C(=O)N/N=C/c3sc4ccccc4c3O)ccc2c1	3.9	-19.7	6.5	-4.5	-10.9	13.8	nt
COC1C(O)C(C)OC(OC2CCC3(C)C(CCC4C3C(O)CC3(C)C(C5=CC(=O)OC5)CCC43O)C2)C1O (stereo not drawn)	-1.4	-1.0	10.4	nt	87.4*	8.1	82.3*
COc1cc(SC)ccc1C(=O)Nc1ccc(Br)cn1	-0.5	4.2	-1.3	3.9	68.2*	-6.6	67.0*
CCNC(=O)Nc1ccc2c(c1)C(=O)N(C)[C@H]1CC[C@@H](CC(=O)NCCN3CCCC3)O[C@@H]1CO2	nt	nt	-4.5	nt	nt	-8.0	nt
Cc1nc2cc(-c3ccccc3)sc2c(=O)n1N	-1.2	13.1	-7.9	78.6*	80.9*	-2.4	78.5*
O=C(CSc1nnc(-c2cccnc2)n1Cc1ccco1)Nc1ccc(Cl)cc1	nt	nt	-6.5	nt	nt	1.8	nt
CCOc1ccc(-c2cnc3ccccc3n2)cc1	-0.3	11.1	-3.6	-0.9	60.1*	-5.5	?
Cc1nc2ccc(S(=O)(=O)NCC(=O)NCc3ccccc3Cl)cc2s1	nt	nt	0.1	nt	nt	0.0	nt
Cc1ccc(S(=O)(=O)N2CCCC2C(=O)N2CCN(c3ccccc3)CC2)cc1C (stereo not drawn)	nt	nt	-6.5	nt	nt	8.5	nt
COc1ccc(OC)c(NC2=C(Cl)C(=O)N(Cc3ccccc3)C2=O)c1	0.8	16.2	1.0	1.4	5.6	-6.5	nt
O=C(Nc1cc2ccccc2oc1=O)c1ccccc1	-0.9	-4.5	-4.2	22.7	57.5*	-11.6	63.2*
CC(=O)Nc1ccc(NC(=O)CSc2ncnc3sc(C)c(C)c23)cc1	0.0	24.3	-7.3	2.5	-29.0	19.0	nt
Cc1ccccc1-c1nc(-c2ccccn2)no1	-4.1	17.1	5.2	nt	70.3*	5.3	?
O=C(c1ccco1)N1CCN(S(=O)(=O)/C=C/c2ccccc2)CC1	-0.5	3.3	1.8	6.6	56.4*	-3.0	11.4
COc1ccc(CC(=O)Oc2ccccc2C)cc1	-0.3	6.2	-10.0	10.1	58.1*	-0.3	-11.7
SMILES	PfHsp40 rescue	Yp Topo-I inh	CCHF vOTU inh	BJeLR viability	PrP UTR inh	PrPC TRFRET	PrP UTR cherry
COc1ccccc1-c1nc(-c2ccccn2)no1	-1.5	2.0	3.5	46.6	52.4	0.6	nt
Nc1ccc(CC(N)c2csc(Nc3ncccn3)n2)cc1 (stereo not drawn)	nt	-4.8	-3.0	nt	nt	20.9	nt
O=C1CN(C(=O)c2ccc(F)c(S(=O)(=O)N3CCOCC3)c2)c2ccccc2N1	0.7	-1.4	9.7	-3.5	58.9*	0.6	35.7
COC(=O)c1cc(NC(=O)c2nccnc2C(=O)O)cc(C(=O)OC)c1	0.3	-2.7	1.3	-6.8	60.4*	8.8	-29.4
CN(C)c1ccc(/C=N/N=C2/NC(=O)/C(=C/c3ccc([N+](=O)[O-])cc3)S2)cc1	-0.5	-0.1	1.4	nt	62.5*	-17.3	31.0
CCN(CC)c1ccc(-c2nn3c(-c4n[nH]c5c4CCC5)nnc3s2)cc1	0.4	-2.7	3.1	1.0	74.3*	11.8	84.2*
O=C(NCc1ccco1)c1ccc2nccnc2c1	0.6	10.5	1.6	6.9	-12.0	-13.5	nt
Cc1cccc2nc(-c3ccccc3)c(-c3ccc(CN4CCC5(CC4)CNc4ccccc45)cc3)nc12	nt	nt	24.4	nt	nt	5.9	nt
CC[C@H](NC(=O)[C@@H](Cc1ccccc1)NC(=O)[C@H]1O[C@@H](n2cnc3c(=O)[nH]c(N)nc32)[C@H](O)[C@@H]1O)c1ccccc1	nt	nt	13.4	nt	nt	-9.9	nt
O=C(CCCN1C(=O)c2cccc3cccc(c23)C1=O)NCc1cccnc1	1.9	8.7	-10.6	-13.7	-26.8	-37.7	nt
COc1ccc(CNS(=O)(=O)c2cc3c(cc2Br)CC(C)N3C(C)=O)cc1 (stereo not drawn)	nt	nt	-4.9	nt	nt	-2.4	nt
COc1ccc(N/C=C/C(=O)c2cc(OC)c(OC)c(OC)c2)cc1	1.0	-4.2	-4.2	53.0*	71.0*	4.8	89.2*
Cc1nn(-c2ccccc2)c2sc(C(=O)N3CCN(Cc4ccc(F)cc4)CC3)cc12	nt	nt	3.9	nt	nt	-1.0	nt
Oc1ccc(Cl)cc1N=Nc1ccccc1	0.9	0.9	8.2	-1.3	-22.6	-7.9	nt
Nc1[nH]c(C(=O)c2ccc(Cl)cc2)c(-c2ccc(Br)cc2)c1C(=O)c1c[nH]c2ccc(F)cc12	nt	nt	8.6	nt	nt	2.5	nt
O=C(Nc1ccc(N2CCOCC2)cc1)c1cnsn1	-0.5	-6.2	8.5	0.8	67.6*	0.7	76.8*
CCCCCCCCN1CN2Cc3ccc(C)cc3C2CS1(=O)=O (stereo not drawn)	nt	nt	7.4	nt	nt	7.3	nt
Nc1[nH]c(C(=O)c2ccccc2)c(-c2ccc(O)cc2)c1C(=O)NCCc1c[nH]c2ccccc12	nt	nt	nt	nt	nt	-14.7	nt
